Records with an inconclusive call do not appear. Active and inactive are the calls of the source. How the source made its calls, unless noted: active means hit-call score of the fitted dose curve at least 0.9, where 1 is the maximum; inactive means score below 0.9.
Key:
[1] = molecular target: Retinoic acid receptor RXR-alpha (Homo sapiens) (UniProt P19793); assay: ATG_RXRa_TRANS: Attagene TRANS-FACTORIAL HepG2 Assay for human Retinoid X Receptor alpha (RXRa) (AID 2283012; active means hit-call score of the fitted dose curve at least 0.9, where 1 is the maximum)
Sequence of Retinoic acid receptor RXR-alpha (Homo sapiens) (P19793 whole entry, looked up, the tested form may be a part): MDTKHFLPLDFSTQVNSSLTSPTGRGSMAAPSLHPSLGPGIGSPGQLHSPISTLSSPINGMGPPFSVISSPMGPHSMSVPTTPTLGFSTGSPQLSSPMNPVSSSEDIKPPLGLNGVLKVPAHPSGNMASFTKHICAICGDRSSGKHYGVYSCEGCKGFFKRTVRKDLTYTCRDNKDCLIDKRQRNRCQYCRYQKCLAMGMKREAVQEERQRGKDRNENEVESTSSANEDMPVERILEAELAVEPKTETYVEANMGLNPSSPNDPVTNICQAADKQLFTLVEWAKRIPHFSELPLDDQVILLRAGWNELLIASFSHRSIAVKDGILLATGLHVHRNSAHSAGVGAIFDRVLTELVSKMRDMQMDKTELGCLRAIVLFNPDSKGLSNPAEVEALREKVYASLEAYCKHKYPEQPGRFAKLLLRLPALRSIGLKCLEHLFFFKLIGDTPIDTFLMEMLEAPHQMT
Outline: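 TRANS format reporting activity of exogenous RXRa-Gal4 chimera in transiently transfected HepG2, 24 h exposure. Reporter transcripts quantified by RT-PCR with capillary electrophoresis, with gain of signal scored relative to DMSO.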

[2] = molecular target: human Retinoid X Receptor beta (RXRb), RXRB (gene 6257) (UniProt P28702); assay: ATG_RXRb_TRANS: Attagene TRANS-FACTORIAL HepG2 Assay for human Retinoid X Receptor beta (RXRb) (AID 2283013; active means hit-call score of the fitted dose curve at least 0.9, where 1 is the maximum)
Sequence of human Retinoid X Receptor beta (RXRb), RXRB (gene 6257) (P28702 whole entry, looked up, the tested form may be a part): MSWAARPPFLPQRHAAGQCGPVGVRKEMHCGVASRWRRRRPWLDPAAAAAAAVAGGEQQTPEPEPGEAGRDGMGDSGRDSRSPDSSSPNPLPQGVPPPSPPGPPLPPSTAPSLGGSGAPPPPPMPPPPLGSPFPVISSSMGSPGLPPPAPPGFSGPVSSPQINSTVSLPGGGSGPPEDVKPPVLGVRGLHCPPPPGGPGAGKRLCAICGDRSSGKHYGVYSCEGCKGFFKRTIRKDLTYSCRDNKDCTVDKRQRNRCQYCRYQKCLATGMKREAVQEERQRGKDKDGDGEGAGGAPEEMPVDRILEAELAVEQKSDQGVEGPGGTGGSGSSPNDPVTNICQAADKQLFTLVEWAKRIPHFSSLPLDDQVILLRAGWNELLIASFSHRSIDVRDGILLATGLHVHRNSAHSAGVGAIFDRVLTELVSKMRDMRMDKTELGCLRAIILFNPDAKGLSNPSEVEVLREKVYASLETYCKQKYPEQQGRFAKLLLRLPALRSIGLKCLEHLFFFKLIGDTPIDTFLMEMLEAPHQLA
Outline: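 Readout is reporter transcript induction after 24 h dosing. It is measured by RT-PCR of total RNA followed by fluorescent capillary electrophoresis. HepG2 liver cells carry transfected multiple reporter units driven by an exogenous RXRb-Gal4 fusion; activity is relative to DMSO.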

[3] = read-out: Interleukin-1 alpha (IL1a), IL1A (gene 3552); assay: BSK_BE3C_IL1a: BioMAP Diversity Plus: BE3C Assay for Interleukin-1 alpha (IL1a) Biomarker Activity (AID 2283016); details: primary human bronchial epithelial cells; actives raise or lower the signal
Outline: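 IL-1a measured by ELISA after 24 h treatment of human primary bronchial epithelial cells, with gain or loss of signal fitted versus DMSO. Parallel cultures stained with SRB gauge overt cytotoxicity.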

[4] = read-out: Monocyte Chemoattractant Protein-1 (MCP1), CCL2 (gene 6347); assay: BSK_3C_MCP1: BioMAP Diversity Plus: 3C Assay for Monocyte Chemoattractant Protein-1 (MCP1) Biomarker Activity (AID 2283017); details: primary human endothelial cells (HUVEC); actives raise or lower the signal
Outline: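 Human umbilical vein endothelial cells (3C system) exposed to chemicals for 24 h; MCP-1 quantified by ELISA against the DMSO baseline with bidirectional fitting, and parallel SRB staining used to assess cytotoxicity.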

[5] = read-out: Monocyte Chemoattractant Protein-1 (MCP1), CCL2 (gene 6347); assay: BSK_4H_MCP1: BioMAP Diversity Plus: 4H Assay for Monocyte Chemoattractant Protein-1 (MCP1) Biomarker Activity (AID 2283018); details: primary human endothelial cells (HUVEC); actives raise or lower the signal
Outline: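 ELISA of MCP-1 (CCL2) 24 h after chemical dosing of HUVEC in the BioMAP 4H system. Gain or loss versus DMSO fitted; parallel SRB staining (560 nm) tracked overt cytotoxicity.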

[6] = read-out: Human Leukocyte Antigen - DR isotype (HLADR), HLA-DRA (gene 3122); assay: BSK_3C_HLADR: BioMAP Diversity Plus: 3C Assay for Human Leukocyte Antigen - DR isotype (HLADR) Biomarker Activity (AID 2283019); details: primary human endothelial cells (HUVEC); actives raise or lower the signal;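 further: ELISA of cell-surface HLA-DR on HUVEC 24 h after dosing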
Outline: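 HUVEC monoculture, HLA-DR measured by ELISA 24 h after chemical dosing. Fitted bidirectionally against DMSO baseline; parallel SRB staining assessed cytotoxicity, with 3C proliferation read by SRB at 48 h.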

[7] = read-out: Interleukin-8 (IL8), CXCL8 (gene 3576); assay: BSK_3C_IL8: BioMAP Diversity Plus: 3C Assay for Interleukin-8 (IL8) Biomarker Activity (AID 2283020); details: primary human endothelial cells (HUVEC); actives raise or lower the signal
Outline: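 IL-8 was measured by ELISA in HUVEC cultures 24 h after chemical dosing, with gain or loss of signal fitted relative to DMSO. Parallel SRB total-protein staining tracked overt cytotoxicity.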

[8] = read-out: Monokine induced gamma interferon (MIG), CXCL9 (gene 4283); assay: BSK_3C_MIG: BioMAP Diversity Plus: 3C Assay for Monokine induced gamma interferon (MIG) Biomarker Activity (AID 2283021); details: primary human endothelial cells (HUVEC); actives raise or lower the signal
Outline: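 ELISA measurement of MIG in human umbilical vein endothelial cells 24 h after treatment. Cytotoxicity tracked by SRB staining in parallel cultures; gain or loss of signal fitted relative to DMSO.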

[9] = molecular target: human Vitamin D Receptor (VDR), VDR (gene 7421) (UniProt P11473); assay: ATG_VDR_TRANS: Attagene TRANS-FACTORIAL HepG2 Assay for human Vitamin D Receptor (VDR) (AID 2283022; active means hit-call score of the fitted dose curve at least 0.9, where 1 is the maximum)
Sequence of human Vitamin D Receptor (VDR), VDR (gene 7421) (P11473 whole entry, looked up, the tested form may be a part): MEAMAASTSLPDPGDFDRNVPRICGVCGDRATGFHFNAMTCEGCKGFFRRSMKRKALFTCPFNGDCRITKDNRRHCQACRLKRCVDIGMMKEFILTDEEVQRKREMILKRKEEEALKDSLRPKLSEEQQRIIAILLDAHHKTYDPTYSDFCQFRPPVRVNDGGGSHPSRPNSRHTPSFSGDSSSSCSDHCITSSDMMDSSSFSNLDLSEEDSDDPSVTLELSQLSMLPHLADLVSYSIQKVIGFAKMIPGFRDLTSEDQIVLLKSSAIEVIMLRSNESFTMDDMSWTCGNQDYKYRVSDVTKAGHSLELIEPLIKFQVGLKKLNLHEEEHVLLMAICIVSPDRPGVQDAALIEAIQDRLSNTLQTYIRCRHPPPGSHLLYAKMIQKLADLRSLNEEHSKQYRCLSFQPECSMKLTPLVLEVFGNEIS
Outline: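 HepG2 cells were transiently transfected with GAL4-UAS reporter units and a chimeric VDR-Gal4 construct, then dosed for 24 hours. Reporter mRNA was quantified by RT-PCR, fluorescent labeling, HpaI digestion and capillary electrophoresis; gain of signal analysed vs DMSO.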

[10] = BSK_3C_SRB: Viability Assessment in the BioMAP Diversity Plus: 3C Assay (AID 2283023); details: primary human endothelial cells (HUVEC);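 further: fitted both ways against DMSO so a hit may be signal rise or drop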
Outline: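 Human umbilical vein endothelial cells in the 3C system, treated 24 h. Total protein measured by 0.1% sulforhodamine B staining after 10% TCA fixation, read at 560 nm; bidirectional fit versus DMSO.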

[11] = BSK_3C_Vis: BioMAP Diversity Plus: 3C Assay for Morphology Visualization (AID 2283025); details: primary human endothelial cells (HUVEC);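 further: fitted both ways so gain or loss versus DMSO counts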
Outline: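 Light-microscopy visualization of HUVEC cultures at 24 h post-treatment, with DMSO as baseline for bidirectional fitting.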

[12] = read-out: Pselectin, SELP (gene 6403); assay: BSK_4H_Pselectin: BioMAP Diversity Plus: 4H Assay for Pselectin Biomarker Activity (AID 2283026); details: primary human endothelial cells (HUVEC); actives raise or lower the signal
Outline: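 ELISA of surface P-selectin on HUVEC, 24 h after dosing, with parallel SRB staining (0.1% after 10% TCA fixation, 560 nm) for overt cytotoxicity. Activity fitted in both directions relative to DMSO.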

[13] = BSK_4H_SRB: Viability Assessment in the BioMAP Diversity Plus: 4H Assay (AID 2283027); details: primary human endothelial cells (HUVEC);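 further: cells exposed to compound for 24 h before staining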;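 on AC50: curves fitted both ways versus DMSO so AC50 may be loss or gain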
Outline: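 HUVEC, 24 h post-dose; 10% TCA fix, 0.1% SRB stain, A560 nm. Total protein = overt cytotoxicity, parallel to biomarker read. Bidirectional fit vs DMSO baseline.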

[14] = BSK_BE3C_SRB: Viability Assessment in the BioMAP Diversity Plus: BE3C Assay (AID 2283028); details: primary human bronchial epithelial cells
Outline: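 Human bronchial epithelial primary cells in confluent culture, 24 h after chemical dosing; total protein by 0.1% SRB staining after 10% TCA fixation, read at 560 nm. Bidirectional fitting versus DMSO baseline.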

[15] = read-out: Thrombomodulin, THBD (gene 7056); assay: BSK_3C_Thrombomodulin: BioMAP Diversity Plus: 3C Assay for Thrombomodulin Biomarker Activity (AID 2283029); details: primary human endothelial cells (HUVEC); actives raise or lower the signal
Outline: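 ELISA measurement of thrombomodulin on HUVEC surface 24 h after chemical dosing; activity fitted in both directions relative to DMSO vehicle.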

[16] = read-out: Urokinase-type plasminogen activator receptor (uPAR), PLAUR (gene 5329); assay: BSK_4H_uPAR: BioMAP Diversity Plus: 4H Assay for Urokinase-type plasminogen activator receptor (uPAR) Biomarker Activity (AID 2283030); details: primary human endothelial cells (HUVEC); actives raise or lower the signal
Outline: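 Human umbilical vein endothelial cells in the 4H system, 24 h after chemical dosing. Cell-surface uPAR measured by ELISA, fitted in both directions versus DMSO; cytotoxicity checked by SRB total protein in parallel cultures.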

[17] = read-out: Vascular endothelial growth factor receptor 2 (Homo sapiens) (UniProt P35968); assay: BSK_4H_VEGFRII: BioMAP Diversity Plus: 4H Assay for Vascular endothelial growth factor receptor 2 (VEGFR2) Biomarker Activity (AID 2283031); details: primary human endothelial cells (HUVEC); actives raise or lower the signal
Outline: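 Primary human umbilical vein endothelial cells (4H system), 24 h exposure; cell-surface VEGFR2 measured by ELISA. Bidirectional fitting versus DMSO; cytotoxicity checked in parallel by SRB total-protein staining.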

[18] = molecular target: human Thyroid Receptor alpha (THRa1), THRA (gene 7067) (UniProt P10827); assay: ATG_THRa1_TRANS: Attagene TRANS-FACTORIAL HepG2 Assay for human Thyroid Receptor alpha (THRa1) (AID 2283014; active means hit-call score of the fitted dose curve at least 0.9, where 1 is the maximum)
Sequence of human Thyroid Receptor alpha (THRa1), THRA (gene 7067) (P10827 whole entry, looked up, the tested form may be a part): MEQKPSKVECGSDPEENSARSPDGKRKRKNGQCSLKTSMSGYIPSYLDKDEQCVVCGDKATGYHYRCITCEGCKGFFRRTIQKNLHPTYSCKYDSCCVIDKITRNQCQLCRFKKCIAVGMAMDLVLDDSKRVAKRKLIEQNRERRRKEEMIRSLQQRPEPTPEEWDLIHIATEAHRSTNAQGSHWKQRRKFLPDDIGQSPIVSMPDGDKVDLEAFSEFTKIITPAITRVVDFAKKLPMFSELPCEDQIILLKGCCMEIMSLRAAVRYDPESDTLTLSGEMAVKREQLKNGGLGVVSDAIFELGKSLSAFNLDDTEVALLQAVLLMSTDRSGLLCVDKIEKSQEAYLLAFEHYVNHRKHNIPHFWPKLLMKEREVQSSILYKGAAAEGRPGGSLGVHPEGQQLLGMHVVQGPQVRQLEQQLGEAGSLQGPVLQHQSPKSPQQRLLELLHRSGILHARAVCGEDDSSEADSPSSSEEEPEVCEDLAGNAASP
Outline: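 HepG2 cells transiently transfected with chimeric NR-Gal4 and GAL4-UAS reporter units, dosed 24 h. Reporter mRNA quantified by RT-PCR, fluorescent labeling, HpaI digestion and capillary electrophoresis; gain-of-signal fit versus DMSO.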

[19] = read-out: E-selectin (Homo sapiens) (UniProt P16581); assay: BSK_3C_Eselectin: BioMAP Diversity Plus: 3C Assay for Eselectin Biomarker Activity (AID 2283015); details: primary human endothelial cells (HUVEC); actives raise or lower the signal;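 further: cell surface E-selectin protein quantified by ELISA 24 h after dosing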
Outline: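 Primary human umbilical vein endothelial cells (3C system), read 24 h after compound addition; E-selectin measured by ELISA. Bidirectional curve fitting against DMSO baseline; cytotoxicity by parallel SRB total-protein staining.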

Measured: AC50

Sequence of E-selectin (Homo sapiens) (P16581 whole entry, looked up): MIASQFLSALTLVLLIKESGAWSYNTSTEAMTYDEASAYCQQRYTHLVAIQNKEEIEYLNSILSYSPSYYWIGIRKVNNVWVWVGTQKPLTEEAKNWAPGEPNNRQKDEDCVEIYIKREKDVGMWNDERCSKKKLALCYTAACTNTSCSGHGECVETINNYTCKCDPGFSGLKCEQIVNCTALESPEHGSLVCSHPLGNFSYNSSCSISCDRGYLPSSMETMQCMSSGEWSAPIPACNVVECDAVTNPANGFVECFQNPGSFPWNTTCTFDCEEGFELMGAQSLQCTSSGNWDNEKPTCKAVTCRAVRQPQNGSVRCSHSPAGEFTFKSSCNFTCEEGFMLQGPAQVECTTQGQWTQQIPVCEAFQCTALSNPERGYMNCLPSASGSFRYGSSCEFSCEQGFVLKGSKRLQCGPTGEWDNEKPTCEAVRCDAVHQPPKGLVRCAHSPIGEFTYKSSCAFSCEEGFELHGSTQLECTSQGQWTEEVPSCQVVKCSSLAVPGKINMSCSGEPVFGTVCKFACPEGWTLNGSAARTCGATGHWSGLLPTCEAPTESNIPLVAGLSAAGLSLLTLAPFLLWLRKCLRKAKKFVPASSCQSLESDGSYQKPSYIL

CCCCC=O
inactive: [1] | [2] | [3] | [4] | [5] | [6] | [7] | [8] | [9] | [10] | [11] | [12] | [13] | [14] | [15] | [16] | [17]

CS(=O)(=O)c1ccc([C@@H](CC2CCCC2)C(=O)Nc2cnccn2)cc1Cl
active: [10] 30.3 µM | [13] 19.2 µM | [16] 22.7 µM
inactive: [1] | [2] | [4] | [5] | [6] | [7] | [8] | [11] | [12] | [14] | [15] | [17]

C[N+](C)(CCCNS(=O)(=O)CCC(F)(F)C(F)(F)C(F)(F)C(F)(F)C(F)(F)C(F)(F)F)CC(=O)[O-]
inactive: [1] | [2] | [9]

CCOC=C(C(=O)OCC)C(=O)OCC
inactive: [1] | [2] | [9]

CC1CNCC(C)O1 (stereo not drawn)
inactive: [1] | [2] | [18] | [9]

Oc1cc2ccccc2cc1O
inactive: [1] | [18] | [19] | [3] | [4] | [5] | [6] | [7] | [8] | [10] | [11] | [12] | [13] | [14] | [15] | [16] | [17]

CC(C)(C)c1ccc(CCC=O)cc1
active: [2] 41.2 µM
inactive: [1] | [9]

CCC(C)c1nccnc1OC (stereo not drawn)
inactive: [1] | [2] | [9]

c1cnc2c(c1)ccc1cccnc12
inactive: [1] | [2] | [9]

O=C1c2ccc(O)c(O)c2C(=O)c2c(O)ccc(O)c21
inactive: [1] | [2] | [4] | [5] | [6] | [7] | [8] | [9] | [10] | [11] | [12] | [13] | [14] | [15] | [16] | [17]

O=C(O)C(=O)O
inactive: [1] | [2] | [9]

CCC(C)c1ccccc1O (stereo not drawn)
active: [2] 72.8 µM
inactive: [1] | [4] | [5] | [6] | [7] | [8] | [9] | [10] | [11] | [12] | [13] | [14] | [15] | [16] | [17]

Reference: PubChem BioAssay (EPA / NIEHS)
